Measurements as given in the supplement of paper PMC8728848.
The sample as a whole holds a higher share of the strongest signals than the screen did.

Key:
Test in all cases: glycan array binding signal (z-score within array); higher = stronger binding
Settings in all cases: glycan notation: IUPAC condensed, linker removed
[1] = molecular target: Gal(b1-4)GlcNAc(b1-3)Gal(b1-4)GlcNAc(b1-3)Gal(b1-4)GlcNAc(b1-3)Gal(b1-4)GlcNAc(b1-2)[Gal(b1-4)GlcNAc(b1-3)Gal(b1-4)GlcNAc(b1-3)Gal(b1-4)GlcNAc(b1-3)Gal(b1-4)GlcNAc(b1-6)]Man(a1-6)[Gal(b1-4)GlcNAc(b1-3)Gal(b1-4)GlcNAc(b1-3)Gal(b1-4)GlcNAc(b1-3)Gal(b1-4)GlcNAc(b1-2)Man(a1-3)]Man(b1-4)GlcNAc(b1-4)[Fuc(a1-6)]GlcNAc
How it was run: (§1)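 From the Consortium for Functional Glycomics database, 3228 arrays were curated, keeping only those whose protein sequence was available. Binding is given as a within-array Z-score averaged across arrays sharing a protein sequence and across linkers. Negative Z-scores can be read as non-binding.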

[2] = molecular target: Gal(b1-4)GlcNAc(b1-6)Gal(b1-4)GlcNAc
How it was run: as §1

[3] = molecular target: Gal3S(b1-3)GalNAc
How it was run: as §1

[4] = molecular target: Gal3S(b1-4)GlcNAc6S
How it was run: as §1

[5] = molecular target: Gal3S(b1-4)[Fuc(a1-3)]GlcNAc
How it was run: as §1

[6] = molecular target: Gal3S(b1-4)[Fuc(a1-3)]GlcNAc6S
How it was run: as §1

[7] = molecular target: Gal6S(b1-4)GlcNAc6S
How it was run: as §1

[8] = molecular target: GalNAc(b1-4)Gal(b1-4)Glc
How it was run: as §1

[9] = molecular target: GalNAc3S(b1-4)GlcNAc
How it was run: as §1

[10] = molecular target: GalNAc4S6S(b1-4)GlcNAc
How it was run: as §1

[11] = molecular target: GlcNAc(a1-4)Gal(b1-4)GlcNAc(b1-3)Gal(b1-4)[Fuc(a1-3)]GlcNAc(b1-3)Gal(b1-4)[Fuc(a1-3)]GlcNAc
How it was run: as §1

[12] = molecular target: GlcNAc(a1-6)Gal(b1-4)GlcNAc
How it was run: as §1

[13] = molecular target: GlcNAc(b1-2)Man(a1-3)[GlcNAc(b1-4)][GlcNAc(b1-2)Man(a1-6)]Man(b1-4)GlcNAc(b1-4)[Fuc(a1-6)]GlcNAc
How it was run: as §1

[14] = molecular target: GlcNAc(b1-3)Gal(b1-4)GlcNAc(b1-3)Gal(b1-4)GlcNAc(b1-3)Gal(b1-4)GlcNAc(b1-3)Gal(b1-4)GlcNAc(b1-2)Man(a1-3)[GlcNAc(b1-3)Gal(b1-4)GlcNAc(b1-3)Gal(b1-4)GlcNAc(b1-3)Gal(b1-4)GlcNAc(b1-3)Gal(b1-4)GlcNAc(b1-2)Man(a1-6)]Man(b1-4)GlcNAc(b1-4)[Fuc(a1-6)]GlcNAc
How it was run: as §1

[15] = molecular target: GlcNAc(b1-3)Gal(b1-4)GlcNAc(b1-6)[Gal(b1-3)]GalNAc
How it was run: as §1

[16] = molecular target: GlcNAc(b1-3)Gal(b1-4)GlcNAc(b1-6)[GlcNAc(b1-3)]Gal(b1-4)GlcNAc
How it was run: as §1

[17] = molecular target: GlcNAc(b1-4)[GlcNAc(b1-6)]GalNAc
How it was run: as §1

[18] = molecular target: Man(a1-2)Man(a1-2)Man(a1-3)Man
How it was run: as §1

[19] = molecular target: Man(b1-4)GlcNAc
How it was run: as §1

[20] = molecular target: Neu5Ac(a2-3)Gal(b1-3)GalNAc(b1-3)Gal(a1-4)Gal(b1-4)Glc
How it was run: as §1

[21] = molecular target: Neu5Ac(a2-3)Gal(b1-3)[Fuc(a1-4)]GlcNAc(b1-3)Gal(b1-3)[Fuc(a1-4)]GlcNAc
How it was run: as §1

[22] = molecular target: Neu5Ac(a2-3)Gal(b1-4)GlcNAc(b1-2)[Neu5Ac(a2-3)Gal(b1-4)GlcNAc(b1-4)]Man(a1-3)[GlcNAc(b1-4)][Neu5Ac(a2-3)Gal(b1-4)GlcNAc(b1-4)Man(a1-6)]Man(b1-4)GlcNAc(b1-4)GlcNAc
How it was run: as §1

[23] = molecular target: Neu5Ac(a2-3)[GalNAc(b1-4)]Gal(b1-4)GlcNAc
How it was run: as §1

[24] = molecular target: Neu5Ac(a2-6)Gal(b1-4)GlcNAc(b1-3)GalNAc
How it was run: as §1

[25] = molecular target: Neu5Ac(a2-6)GlcNAc(b1-4)GlcNAc
How it was run: as §1

[26] = molecular target: Neu5Ac(a2-8)Neu5Ac(a2-3)Gal(b1-3)GalNAc(b1-4)[Neu5Ac(a2-3)]Gal(b1-4)Glc
How it was run: as §1

[27] = molecular target: Neu5Gc(a2-6)Gal(b1-4)GlcNAc
How it was run: as §1

B1: Flo1 (Saccharomyces cerevisiae), P32768 (protein)
chain: SGATEACLPAGQRKSGMNINFYQYSLKDSSTYSNAAYMAYGYASKTKLGSVGGQTDISIDYNIPCVSSSGTFPCPQEDSYGNWGCKGMGACSNSQGIAYWSTDLFGFYTTPTNVTLEMTGYFLPPQTGSYTFKFATVDDSAILSVGGATAFNCCAQQQPPITSTNFTIDGIKPWGGSLPPNIEGTVYMYAGYYYPMKVVYSNAVSWGTLPISVTLPDGTTVSDDFEGYVYSFDDDLSQSNCTVPDPSNY
[1]
  glycan array binding signal (z-score): 1.44
[2]
  glycan array binding signal (z-score): -0.551
[3]
  glycan array binding signal (z-score): -0.392
[4]
  glycan array binding signal (z-score): -0.289
[5]
  glycan array binding signal (z-score): -0.778
[6]
  glycan array binding signal (z-score): -0.547
[7]
  glycan array binding signal (z-score): -0.216
[8]
  glycan array binding signal (z-score): 3.53
[9]
  glycan array binding signal (z-score): -0.358
[10]
  glycan array binding signal (z-score): 3.28
[11]
  glycan array binding signal (z-score): 2.23
[12]
  glycan array binding signal (z-score): -0.009
[13]
  glycan array binding signal (z-score): 0.011
[14]
  glycan array binding signal (z-score): -0.202
[15]
  glycan array binding signal (z-score): -0.618
[16]
  glycan array binding signal (z-score): -2.82
[17]
  glycan array binding signal (z-score): -0.024
[18]
  glycan array binding signal (z-score): 0.403
[19]
  glycan array binding signal (z-score): -0.306
[20]
  glycan array binding signal (z-score): -0.211
[21]
  glycan array binding signal (z-score): 0.24
[22]
  glycan array binding signal (z-score): 0.143
[23]
  glycan array binding signal (z-score): 0.215
[24]
  glycan array binding signal (z-score): 0.748
[25]
  glycan array binding signal (z-score): -0.394
[26]
  glycan array binding signal (z-score): 1.62
[27]
  glycan array binding signal (z-score): -0.199
